PubChem BioAssay (NCATS)
Inconclusive results are not listed. The source made the active and inactive calls. The call rests on the fitted dose curve; in most records, active means well fitted inhibition curve with a large enough effect; inconclusive means small, poorly fitted or top-dose-only effect; inactive means flat fitted curve, though single readings scatter.

Key:
[1] = qHTS profiling for inhibitors of Plasmodium falciparum proliferation (AID 504749);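 further: 0% = DMSO vehicle and full inhibition = artemisinin control; nearly all actives have a fitted effect of over 60% in size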; details: P. falciparum in erythrocytes, SYBR Green DNA, 72 h, at 28.7 µM (top of the series)
Outline: (§1)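 Quantitative HTS: compounds pinned into medium, infected erythrocytes added (0.3% parasitemia, 2.5% hematocrit), 72 h culture at 37 C under 5% CO2. Saponin/Triton lysis with SYBR Green I, overnight RT, then fluorescence read.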

3D7 = assay: as above; details: P. falciparum in erythrocytes, SYBR Green DNA, 72 h; series mostly up to 28.7 µM
Outline: as §1

7G8 = assay: as above; details: P. falciparum in erythrocytes, SYBR Green DNA, 72 h; series mostly up to 28.7 µM
Outline: as §1

AA1029 = assay: as above; details: P. falciparum in erythrocytes, SYBR Green DNA, 72 h; series mostly up to 28.7 µM
Outline: as §1

AS120 = assay: as above; details: P. falciparum in erythrocytes, SYBR Green DNA, 72 h; series mostly up to 28.7 µM
Outline: as §1

ATS189 = assay: as above; details: P. falciparum in erythrocytes, SYBR Green DNA, 72 h; series mostly up to 28.7 µM
Outline: as §1

ATS95 = assay: as above; details: P. falciparum in erythrocytes, SYBR Green DNA, 72 h; series mostly up to 28.7 µM
Outline: as §1

C2A = assay: as above; details: P. falciparum in erythrocytes, SYBR Green DNA, 72 h; series mostly up to 28.7 µM
Outline: as §1

CP185 = assay: as above; details: P. falciparum in erythrocytes, SYBR Green DNA, 72 h; series mostly up to 28.7 µM
Outline: as §1

CP191 = assay: as above; details: P. falciparum in erythrocytes, SYBR Green DNA, 72 h; series mostly up to 28.7 µM
Outline: as §1

CP192 = assay: as above; details: P. falciparum in erythrocytes, SYBR Green DNA, 72 h; series mostly up to 28.7 µM
Outline: as §1

CP194 = assay: as above; details: P. falciparum in erythrocytes, SYBR Green DNA, 72 h; series mostly up to 28.7 µM
Outline: as §1

CC(C)(C)CC(C)(C)c1cc(Cc2cc(C(C)(C)CC(C)(C)C)cc(-n3nc4ccccc4n3)c2O)c(O)c(-n2nc3ccccc3n2)c1
inactive: activity, negative = inhibition ([1]; parasite line A) 10.8% | activity, negative = inhibition ([1]; parasite line B) 2.7% | Potency (3D7) | Potency (7G8) | Potency (AA1029) | Potency (AS120) | Potency (ATS189) | Potency (ATS95) | Potency (C2A) | Potency (CP185) | Potency (CP191) | Potency (CP192) | Potency (CP194)

O=P(O)(O)OC[C@H]1O[C@](O)(COP(=O)(O)O)[C@@H](O)[C@@H]1O
inactive: activity, negative = inhibition ([1]; parasite line A) 8.54% | activity, negative = inhibition ([1]; parasite line B) 12.4% | Potency (3D7) | Potency (7G8) | Potency (AA1029) | Potency (AS120) | Potency (ATS189) | Potency (ATS95) | Potency (C2A) | Potency (CP185) | Potency (CP191) | Potency (CP192)

CCOc1ccc(NC(=S)Nc2ccc(OCC)cc2)cc1
inactive: activity, negative = inhibition ([1]; parasite line A) 1.76% | activity, negative = inhibition ([1]; parasite line B) -2.23% | Potency (3D7) | Potency (7G8) | Potency (AA1029) | Potency (AS120) | Potency (ATS189) | Potency (ATS95) | Potency (C2A) | Potency (CP185) | Potency (CP191) | Potency (CP192) | Potency (CP194)

Nc1nc(=O)n([C@@H]2CS[C@H](CO)O2)cc1F
inactive: activity, negative = inhibition ([1]; parasite line A) 2.36% | activity, negative = inhibition ([1]; parasite line B) 4.33% | Potency (3D7) | Potency (7G8) | Potency (AA1029) | Potency (AS120) | Potency (ATS189) | Potency (ATS95) | Potency (C2A) | Potency (CP185) | Potency (CP191) | Potency (CP192) | Potency (CP194)

Cc1cc(-c2ccc(N=Nc3ccc4c(S(=O)(=O)O)cc(S(=O)(=O)O)c(N)c4c3O)c(C)c2)ccc1N=Nc1ccc2c(S(=O)(=O)O)cc(S(=O)(=O)O)c(N)c2c1O
inactive: activity, negative = inhibition ([1]; parasite line A) 3.16% | activity, negative = inhibition ([1]; parasite line B) 5.39% | Potency (3D7) | Potency (7G8) | Potency (AA1029) | Potency (AS120) | Potency (ATS189) | Potency (ATS95) | Potency (C2A) | Potency (CP185) | Potency (CP191) | Potency (CP192) | Potency (CP194)

C=CCOc1ccc(CC(=O)O)cc1Cl
inactive: activity, negative = inhibition ([1]; parasite line A) 8.56% | activity, negative = inhibition ([1]; parasite line B) 1.68% | Potency (3D7) | Potency (7G8) | Potency (AA1029) | Potency (AS120) | Potency (ATS189) | Potency (ATS95) | Potency (C2A) | Potency (CP185) | Potency (CP191) | Potency (CP192) | Potency (CP194)

FC(F)OC(Cl)C(F)(F)F (configuration not stated)
inactive: activity, negative = inhibition ([1]; parasite line A) 2.2% | activity, negative = inhibition ([1]; parasite line B) 13% | Potency (3D7) | Potency (7G8) | Potency (AA1029) | Potency (AS120) | Potency (ATS189) | Potency (ATS95) | Potency (C2A) | Potency (CP185) | Potency (CP191) | Potency (CP192) | Potency (CP194)

NCC[C@H](O)C(=O)N[C@@H]1C[C@H](N)[C@@H](O[C@H]2O[C@H](CN)CC[C@H]2N)[C@H](O)[C@H]1O[C@H]1O[C@H](CO)[C@@H](O)[C@H](N)[C@H]1O
inactive: activity, negative = inhibition ([1]; parasite line A) -7.43% | activity, negative = inhibition ([1]; parasite line B) 9.77% | Potency (3D7) | Potency (7G8) | Potency (AA1029) | Potency (AS120) | Potency (ATS189) | Potency (ATS95) | Potency (C2A) | Potency (CP185) | Potency (CP191) | Potency (CP192) | Potency (CP194)

CC(C)(COP(=O)(O)OP(=O)(O)OC[C@H]1O[C@@H](n2cnc3c(N)ncnc32)[C@H](O)[C@@H]1OP(=O)(O)O)C(O)C(=O)NCCC(=O)NCCS (some centres not stated)
inactive: activity, negative = inhibition ([1]; parasite line A) 7.03% | activity, negative = inhibition ([1]; parasite line B) 2.39% | Potency (3D7) | Potency (7G8) | Potency (AA1029) | Potency (AS120) | Potency (ATS189) | Potency (ATS95) | Potency (C2A) | Potency (CP185) | Potency (CP191) | Potency (CP192) | Potency (CP194)

COc1cc2c(cc1OC)[C@@H](Cc1cc(OC)c(OC)c(OC)c1)[N+](C)(CCCOC(=O)CC/C=C/CCC(=O)OCCC[N+]1(C)CCc3cc(OC)c(OC)cc3[C@H]1Cc1cc(OC)c(OC)c(OC)c1)CC2 (some centres not stated)
inactive: activity, negative = inhibition ([1]; parasite line A) 0.013% | activity, negative = inhibition ([1]; parasite line B) -1.97% | Potency (3D7) | Potency (7G8) | Potency (AA1029) | Potency (AS120) | Potency (ATS189) | Potency (ATS95) | Potency (C2A) | Potency (CP185) | Potency (CP191) | Potency (CP192) | Potency (CP194)

O=C(O)COc1ccccc1/C=N/NC(=O)c1ccncc1
inactive: activity, negative = inhibition ([1]; parasite line A) 7.51% | activity, negative = inhibition ([1]; parasite line B) 0.92% | Potency (3D7) | Potency (7G8) | Potency (AA1029) | Potency (AS120) | Potency (ATS189) | Potency (ATS95) | Potency (C2A) | Potency (CP185) | Potency (CP191) | Potency (CP192) | Potency (CP194)

Oc1cc(O)cc(O)c1
inactive: activity, negative = inhibition ([1]; parasite line A) 0.686% | activity, negative = inhibition ([1]; parasite line B) -2.93% | Potency (3D7) | Potency (7G8) | Potency (AA1029) | Potency (AS120) | Potency (ATS189) | Potency (ATS95) | Potency (C2A) | Potency (CP185) | Potency (CP191) | Potency (CP192) | Potency (CP194)

OCC1(CO)COC(C(Cl)(Cl)Cl)OC1
inactive: activity, negative = inhibition ([1]; parasite line A) 2.06% | activity, negative = inhibition ([1]; parasite line B) 5.66% | Potency (3D7) | Potency (7G8) | Potency (AA1029) | Potency (AS120) | Potency (ATS189) | Potency (ATS95) | Potency (C2A) | Potency (CP185) | Potency (CP191) | Potency (CP192) | Potency (CP194)

Nc1ncnc2c1ncn2CCOCP(=O)(O)O
inactive: activity, negative = inhibition ([1]; parasite line A) 14.6% | activity, negative = inhibition ([1]; parasite line B) 5.72% | Potency (3D7) | Potency (7G8) | Potency (AA1029) | Potency (AS120) | Potency (ATS189) | Potency (ATS95) | Potency (C2A) | Potency (CP185) | Potency (CP191) | Potency (CP192) | Potency (CP194)

CC1(O)CCC(C(C)(C)O)CC1 (configuration not stated)
inactive: activity, negative = inhibition ([1]; parasite line A) -2.29% | activity, negative = inhibition ([1]; parasite line B) 4.1% | Potency (3D7) | Potency (7G8) | Potency (AA1029) | Potency (AS120) | Potency (ATS189) | Potency (ATS95) | Potency (C2A) | Potency (CP185) | Potency (CP191) | Potency (CP192) | Potency (CP194)

NC(=O)C1c2ccccc2CCc2ccccc21
inactive: activity, negative = inhibition ([1]; parasite line A) -4.87% | activity, negative = inhibition ([1]; parasite line B) 8.64% | Potency (3D7) | Potency (7G8) | Potency (AA1029) | Potency (AS120) | Potency (ATS189) | Potency (ATS95) | Potency (C2A) | Potency (CP185) | Potency (CP191) | Potency (CP192) | Potency (CP194)
